# Measured values: PubChem BioAssay (EPA / NIEHS)
# “And” between values parts separate entries of the source, which are not always exact repeats. Equal values may be shown once. More than one record can exist for a structure, and the calls need not agree. The source made the active and inactive calls. Rule for the calls: active = hit-call score of the fitted dose curve at least 0.9, where 1 is the maximum; inactive = score below 0.9.
# Columns and labels:
# [1] = ATG_E_Box_CIS: Attagene CIS-FACTORIAL HepG2 Assay for human Enhancer Box (E-box) (AID 2282936); conditions: HepG2 E-box cis-reporter transcription, actives raise or lower the signal
# In short: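 Fluorescent reporter fragments separated by capillary electrophoresis gave the signal; mRNA came from HepG2 cells transfected with cis-element reporters and treated 24 h. Curves fitted bidirectionally relative to DMSO controls.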
# [2] = ATG_M_61_CIS: Attagene CIS-FACTORIAL HepG2 Assay for M61 Transcription Factor (Internal Marker) (AID 2282937); conditions: HepG2 Attagene CIS-FACTORIAL M61 internal marker reporter; actives raise or lower the signal
# In short: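 Multiplexed reporter mRNA assay, HepG2 human hepatoma cells, 24 h treatment. Signal: FAM-labelled, HpaI-digested RT-PCR fragments by CE. Fit: bidirectional, baseline DMSO.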
# [3] = ATG_EGR_CIS: Attagene CIS-FACTORIAL HepG2 Assay for human Early Growth Response 1 (EGR1) (AID 2282938); conditions: HepG2 Attagene CIS-FACTORIAL EGR reporter mRNA; actives raise or lower the signal
# In short: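 Multiplexed cis-reporter system in human hepatoma HepG2 cells, transiently transfected. Cells are dosed for 24 h; reporter transcripts are amplified, fluorescently tagged and sized by capillary electrophoresis, with DMSO as negative control.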
# [4] = ATG_M_19_CIS: Attagene CIS-FACTORIAL HepG2 Assay for M19 Transcription Factor (Internal Marker) (AID 2282939); conditions: HepG2 Attagene CIS-FACTORIAL M19 internal marker reporter; actives raise or lower the signal
# In short: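 Internal marker readout, fitted in both directions against DMSO, from HepG2 cells carrying transfected cis-element reporter constructs; RT-PCR and capillary electrophoresis of reporter mRNA after 24 h exposure.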
# [5] = ATG_Ets_CIS: Attagene CIS-FACTORIAL HepG2 Assay for human Erythroblast Transformation Specific (ETS) (AID 2282941); conditions: HepG2 ETS cis-reporter transcription, actives raise or lower the signal
# In short: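 RT-PCR/capillary electrophoresis fluorescence read-out of reporter mRNA; HepG2 transient multi-reporter transfection; 24 h compound exposure; gain or loss of signal fitted bidirectionally relative to DMSO.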
# [6] = molecular target: Hepatocyte nuclear factor 3-beta (Homo sapiens) (UniProt Q9Y261); experiment: ATG_FoxA2_CIS: Attagene CIS-FACTORIAL HepG2 Assay for human Forkhead box A2 (FOXA2) (AID 2282942); conditions: HepG2 cis-reporter transcription factor activity, 24 h; actives raise or lower the signal
# Hepatocyte nuclear factor 3-beta (Homo sapiens), sequence (Q9Y261 whole entry, looked up): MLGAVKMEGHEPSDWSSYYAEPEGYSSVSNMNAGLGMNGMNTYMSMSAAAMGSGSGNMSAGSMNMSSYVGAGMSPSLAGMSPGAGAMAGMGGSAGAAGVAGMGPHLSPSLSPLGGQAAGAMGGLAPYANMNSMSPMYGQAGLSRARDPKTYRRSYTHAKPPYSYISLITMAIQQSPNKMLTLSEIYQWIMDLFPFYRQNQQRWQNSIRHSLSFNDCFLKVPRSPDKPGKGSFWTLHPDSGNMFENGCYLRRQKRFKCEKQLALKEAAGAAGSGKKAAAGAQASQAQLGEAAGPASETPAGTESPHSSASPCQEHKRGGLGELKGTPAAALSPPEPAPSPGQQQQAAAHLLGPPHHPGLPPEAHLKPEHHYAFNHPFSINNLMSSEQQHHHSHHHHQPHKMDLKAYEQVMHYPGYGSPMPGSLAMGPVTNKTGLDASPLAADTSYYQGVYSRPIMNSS
# In short: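 Multiplexed cis-element reporter assay in transiently transfected HepG2. Twenty-four hours post-dosing, RNA was reverse-transcribed, amplified, FAM-labelled, HpaI-digested and separated by CE. Activity gain or loss relative to DMSO.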
# [7] = ATG_GATA_CIS: Attagene CIS-FACTORIAL HepG2 Assay for human GATA Binding Protein (AID 2282944); conditions: HepG2 GATA cis-element reporter, Attagene multiplex mRNA; actives raise or lower the signal
# In short: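 Reporter transcripts from a GATA cis-regulated unit, among multiplexed reporters in transfected HepG2 cells, were measured by RT-PCR with capillary electrophoresis after 24 h dosing. Induction or loss scored relative to DMSO.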
# [8] = ATG_GLI_CIS: Attagene CIS-FACTORIAL HepG2 Assay for human Zinc Finger Protein GLI1 (AID 2282945); conditions: HepG2, Attagene cis-factorial reporter mRNA, GLI element; actives raise or lower the signal
# In short: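 Bidirectional curve fits relative to DMSO, using reporter mRNA levels from RT-PCR plus capillary electrophoresis. Cells were HepG2 transiently carrying cis-regulated reporter constructs, harvested 24 h after dosing.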
# [9] = molecular target: Bile acid receptor (Homo sapiens) (UniProt Q96RI1); experiment: ATG_IR1_CIS: Attagene CIS-FACTORIAL HepG2 Assay for human Nuclear Receptor Subfamily 1 Group H Member 4 (NR1H4), IR1 submotif (AID 2282946); conditions: IR1 reporter transcription, actives raise or lower the signal
# Bile acid receptor (Homo sapiens), sequence (Q96RI1 whole entry, looked up): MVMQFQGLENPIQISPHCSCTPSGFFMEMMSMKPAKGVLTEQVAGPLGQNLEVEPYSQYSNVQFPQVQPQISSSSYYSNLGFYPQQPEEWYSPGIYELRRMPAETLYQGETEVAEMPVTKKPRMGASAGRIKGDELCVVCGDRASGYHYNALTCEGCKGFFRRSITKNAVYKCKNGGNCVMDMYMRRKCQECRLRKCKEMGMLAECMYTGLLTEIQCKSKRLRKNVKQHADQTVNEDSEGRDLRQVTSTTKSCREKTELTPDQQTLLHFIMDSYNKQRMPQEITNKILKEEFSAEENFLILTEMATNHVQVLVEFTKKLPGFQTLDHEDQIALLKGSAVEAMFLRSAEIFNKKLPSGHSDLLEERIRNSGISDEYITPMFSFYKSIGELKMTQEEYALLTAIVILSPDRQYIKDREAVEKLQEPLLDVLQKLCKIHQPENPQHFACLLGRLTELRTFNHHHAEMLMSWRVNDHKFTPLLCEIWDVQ
# In short: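 HepG2 cells transiently transfected with multiplexed cis-element reporter units read endogenous transcription factor activity. After 24 h compound exposure, reporter mRNA was quantified by RT-PCR, fluorescent labelling, HpaI digestion and capillary electrophoresis; bidirectional fitting versus DMSO baseline.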
# [10] = ATG_ISRE_CIS: Attagene CIS-FACTORIAL HepG2 Assay for human Interferon Regulatory Factor 1 (IRF1) binding to an Interferon-Stimulated Response Element (ISRE) (AID 2282948); conditions: HepG2 ISRE cis-reporter (Attagene), mRNA transcription readout; actives raise or lower the signal
# In short: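 Read-out: fluorescent RT-PCR products resolved by capillary electrophoresis, reporting endogenous transcription factor activity via ISRE-driven reporter mRNA in transfected HepG2 cells dosed for 24 h; gain or loss fitted relative to DMSO.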
# [11] = ATG_M_32_CIS: Attagene CIS-FACTORIAL HepG2 Assay for M32 Transcription Factor (Internal Marker) (AID 2282949); conditions: HepG2 Attagene cis-factorial M32 reporter, mRNA; actives raise or lower the signal;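 note: background control marker of the multiplexed CIS panel rather than a real target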
# In short: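 Transient MRTU transfection of HepG2; 24 h compound treatment; TriZol RNA, oligo(dT) RT, reporter PCR, 6-FAM primer extension, HpaI cut, CE. Gain/loss of signal vs DMSO.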
# [12] = molecular target: Hepatocyte nuclear factor 6 (Homo sapiens) (UniProt Q9UBC0); experiment: ATG_HNF6_CIS: Attagene CIS-FACTORIAL HepG2 Assay for human Hepatocyte Nuclear Factor 6 (HNF6) (AID 2282952); conditions: HepG2 Attagene cis-factorial HNF6 reporter transcription; actives raise or lower the signal
# Hepatocyte nuclear factor 6 (Homo sapiens), sequence (Q9UBC0 whole entry, looked up): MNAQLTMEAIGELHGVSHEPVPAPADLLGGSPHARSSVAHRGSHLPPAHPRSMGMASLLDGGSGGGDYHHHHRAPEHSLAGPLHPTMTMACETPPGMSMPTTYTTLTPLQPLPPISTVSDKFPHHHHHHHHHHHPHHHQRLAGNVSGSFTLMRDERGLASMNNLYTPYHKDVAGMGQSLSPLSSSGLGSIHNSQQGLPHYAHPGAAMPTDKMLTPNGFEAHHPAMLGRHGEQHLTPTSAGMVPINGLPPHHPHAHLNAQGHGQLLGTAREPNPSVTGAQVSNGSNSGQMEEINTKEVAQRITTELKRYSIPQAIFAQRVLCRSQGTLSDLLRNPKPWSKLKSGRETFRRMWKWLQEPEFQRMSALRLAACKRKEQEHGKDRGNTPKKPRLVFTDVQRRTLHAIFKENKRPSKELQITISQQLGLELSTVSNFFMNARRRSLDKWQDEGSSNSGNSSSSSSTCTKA
# In short: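 Activity values derive from bidirectional fitting against DMSO of reporter mRNA levels, measured by capillary electrophoresis of labelled RT-PCR products from HepG2 cells exposed 24 h.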
# [13] = molecular target: Heat shock factor protein 1 (Homo sapiens) (UniProt Q00613); experiment: ATG_HSE_CIS: Attagene CIS-FACTORIAL HepG2 Assay for human Heat Shock Transcription Factor 1 (HSE) (AID 2282953); conditions: HepG2 HSE cis-reporter, Attagene RNA transcription; actives raise or lower the signal
# Heat shock factor protein 1 (Homo sapiens), sequence (Q00613 whole entry, looked up): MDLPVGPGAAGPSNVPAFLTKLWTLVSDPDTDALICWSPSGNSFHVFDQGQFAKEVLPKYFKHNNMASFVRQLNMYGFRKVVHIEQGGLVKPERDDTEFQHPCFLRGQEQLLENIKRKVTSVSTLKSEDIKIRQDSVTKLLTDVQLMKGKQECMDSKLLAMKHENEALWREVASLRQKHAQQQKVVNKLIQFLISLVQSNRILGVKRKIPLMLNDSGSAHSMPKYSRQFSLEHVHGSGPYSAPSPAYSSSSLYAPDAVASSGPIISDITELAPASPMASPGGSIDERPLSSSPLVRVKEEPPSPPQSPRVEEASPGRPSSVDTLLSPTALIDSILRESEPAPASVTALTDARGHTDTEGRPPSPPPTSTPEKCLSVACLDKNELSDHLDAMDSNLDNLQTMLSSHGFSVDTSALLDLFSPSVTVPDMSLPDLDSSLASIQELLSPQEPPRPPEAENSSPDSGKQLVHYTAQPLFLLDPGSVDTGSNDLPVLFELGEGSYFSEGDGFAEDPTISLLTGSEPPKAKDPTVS
# In short: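 Endogenous transcription factor activity in transiently transfected HepG2, read as reporter mRNA by RT-PCR with fluorescent capillary electrophoresis after 24 h. Gain or loss of signal fitted versus DMSO baseline.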
# [14] = ATG_MRE_CIS: Attagene CIS-FACTORIAL HepG2 Assay for human Metal Responsive Element (MRE) (AID 2282954); conditions: HepG2 MRE cis-reporter transcription, Attagene multiplex; actives raise or lower the signal
# In short: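 Multiplexed cis-reporter assay in human HepG2 liver cells, 24 h incubation with test chemical. Reporter transcripts measured by RT-PCR and capillary electrophoresis; values from bidirectional curve fitting versus DMSO.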
# [15] = ATG_PBREM_CIS: Attagene CIS-FACTORIAL HepG2 Assay for human Phenobarbital-responsive Enhancer Module (PBREM) (AID 2282955); conditions: HepG2 PBREM cis-reporter, Attagene multiplexed transcription; actives raise or lower the signal
# In short: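 Multiplexed cis-reporter readout in human hepatoma HepG2 cells; PBREM-regulated transcript quantified after 24 h exposure by fluorescent RT-PCR fragment analysis. Signal changes up or down fitted relative to DMSO.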
# [16] = ATG_ERE_CIS: Attagene CIS-FACTORIAL HepG2 Assay for Estrogen Response Element (ERE) (AID 2282940); conditions: HepG2 ERE cis-reporter, Attagene RNA transcript; actives raise or lower the signal
# In short: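 After 24 h compound treatment, RNA from transfected HepG2 cells was reverse-transcribed, reporter cDNA PCR-amplified, FAM-labelled, HpaI-cut and resolved by capillary electrophoresis. ERE-driven cis reporter transcripts reflect endogenous factors; gain or loss scored against DMSO.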
# [17] = ATG_GRE_CIS: Attagene CIS-FACTORIAL HepG2 Assay for human Glucocorticoid Response Elements (GRE) (AID 2282947); conditions: HepG2 GRE cis-reporter, Attagene multiplex mRNA; actives raise or lower the signal
# In short: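 Multiplexed cis-reporter mRNA induction, HepG2, 24 h post-dose. RT-PCR, FAM-labelled, HpaI-digested amplicons by CE. Bidirectional fit vs DMSO.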
# [18] = molecular target: Hypoxia-inducible factor 1-alpha (Homo sapiens) (UniProt Q16665); experiment: ATG_HIF1a_CIS: Attagene CIS-FACTORIAL HepG2 Assay for human Hypoxia Inducible Factor 1 (HIF1A) (AID 2282951); conditions: HepG2 Attagene cis-factorial HIF1a reporter transcription; actives raise or lower the signal
# Hypoxia-inducible factor 1-alpha (Homo sapiens), sequence (Q16665 whole entry, looked up): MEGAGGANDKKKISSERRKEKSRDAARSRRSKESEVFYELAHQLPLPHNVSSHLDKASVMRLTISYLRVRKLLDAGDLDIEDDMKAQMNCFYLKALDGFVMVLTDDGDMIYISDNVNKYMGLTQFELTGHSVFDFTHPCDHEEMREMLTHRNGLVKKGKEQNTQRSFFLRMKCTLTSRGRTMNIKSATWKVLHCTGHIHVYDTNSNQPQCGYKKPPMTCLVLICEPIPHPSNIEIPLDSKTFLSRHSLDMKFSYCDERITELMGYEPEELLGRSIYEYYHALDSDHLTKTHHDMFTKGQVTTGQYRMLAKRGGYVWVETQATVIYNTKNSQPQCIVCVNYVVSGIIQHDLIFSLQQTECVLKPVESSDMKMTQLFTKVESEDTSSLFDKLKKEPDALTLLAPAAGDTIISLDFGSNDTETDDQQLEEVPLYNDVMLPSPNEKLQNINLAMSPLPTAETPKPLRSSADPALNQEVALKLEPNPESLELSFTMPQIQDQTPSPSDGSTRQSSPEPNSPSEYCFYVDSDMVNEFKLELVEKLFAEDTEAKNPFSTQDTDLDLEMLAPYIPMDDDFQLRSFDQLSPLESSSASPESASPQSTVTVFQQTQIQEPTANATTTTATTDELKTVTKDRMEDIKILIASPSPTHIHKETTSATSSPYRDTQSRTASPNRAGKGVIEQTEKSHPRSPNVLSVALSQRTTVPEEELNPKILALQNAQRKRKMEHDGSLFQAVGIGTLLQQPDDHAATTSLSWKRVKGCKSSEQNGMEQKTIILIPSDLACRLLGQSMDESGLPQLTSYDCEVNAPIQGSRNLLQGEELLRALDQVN
# In short: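 Cis-element reporter constructs were transiently transfected into HepG2 cells, which were treated for 24 h; reporter RNA was reverse-transcribed, amplified, labelled and resolved by capillary electrophoresis.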
# [19] = ATG_FoxO_CIS: Attagene CIS-FACTORIAL HepG2 Assay for human Forkhead box O (FoxO) (AID 2282943); conditions: HepG2 Attagene cis-reporter, FoxO element, mRNA; actives raise or lower the signal
# In short: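 Endogenous transcription factor activity read from multiplexed cis-promoter reporter transcripts in transiently transfected HepG2, 24 h after dosing. Reporter RNA measured via RT-PCR plus capillary electrophoresis of FAM-labeled products; gain or loss relative to DMSO.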
smiles,measurement,setting,value
C[C@]12CCC(=O)C=C1CC[C@@H]1[C@@H]2CC[C@]2(C)C(=O)CC[C@@H]12,outcome,[1],inactive
same,outcome,[2],inactive
same,outcome,[3],inactive
same,outcome,[4],inactive
same,outcome,[5],inactive
same,outcome,[6],inactive
same,outcome,[7],inactive
same,outcome,[8],inactive
same,outcome,[9],inactive
same,outcome,[10],inactive
same,outcome,[11],inactive
same,outcome,[12],inactive
same,outcome,[13],inactive
same,outcome,[14],inactive
same,outcome,[15],inactive
CCOCCOC(C)=O,outcome,[1],inactive
same,outcome,[2],inactive
same,outcome,[3],inactive
same,outcome,[4],inactive
same,outcome,[16],inactive
same,outcome,[5],inactive
same,outcome,[6],inactive
same,outcome,[7],inactive
same,outcome,[8],inactive
same,outcome,[17],inactive
same,outcome,[11],inactive
same,outcome,[18],inactive
same,outcome,[12],inactive
same,outcome,[13],inactive
same,outcome,[14],inactive
O=C(NC(=O)c1c(F)cccc1F)Nc1cc(Cl)c(OC(F)(F)C(F)F)c(Cl)c1,outcome,[1],inactive
same,outcome,[2],inactive
same,outcome,[3],inactive
same,outcome,[4],inactive
same,outcome,[16],inactive
same,outcome,[5],inactive
same,outcome,[6],inactive
same,outcome,[7],inactive
same,outcome,[8],inactive
same,outcome,[17],inactive
same,outcome,[11],inactive
same,outcome,[18],inactive
same,outcome,[12],inactive
same,outcome,[13],inactive
same,outcome,[14],inactive
same,outcome,[15],inactive
Cc1cc(-c2ccc(N)c(C)c2)ccc1N,outcome,[1],inactive
same,outcome,[2],inactive
same,outcome,[3],inactive
same,outcome,[4],inactive
same,AC50,[16],14.6 µM (active) and 12.8 µM (active)
same,outcome,[5],inactive
same,outcome,[6],inactive
same,outcome,[7],inactive
same,outcome,[8],inactive
same,outcome,[10],inactive
same,outcome,[11],inactive
same,outcome,[18],inactive
same,outcome,[12],inactive
same,outcome,[13],inactive
same,outcome,[14],inactive
same,outcome,[15],inactive
CCCCCCOC(=O)c1ccccc1C(=O)OCCCCCC,outcome,[1],inactive
same,outcome,[2],inactive
same,outcome,[3],inactive
same,outcome,[4],inactive
same,AC50,[16],4.15 µM (active)
same,outcome,[5],inactive
same,outcome,[6],inactive
same,outcome,[7],inactive
same,outcome,[8],inactive
same,outcome,[17],inactive
same,outcome,[11],inactive
same,outcome,[18],inactive
same,outcome,[12],inactive
same,outcome,[13],inactive
same,outcome,[14],inactive
same,outcome,[15],inactive
ClC1=C(Cl)[C@]2(Cl)[C@@H]3[C@H]4C[C@H]([C@@H]5O[C@H]45)[C@@H]3[C@@]1(Cl)C2(Cl)Cl,outcome,[1],inactive
same,outcome,[2],inactive
same,outcome,[3],inactive
same,outcome,[4],inactive
same,AC50,[16],0.279 µM (active)
same,outcome,[5],inactive
same,outcome,[6],inactive
same,outcome,[19],inactive
same,outcome,[7],inactive
same,outcome,[8],inactive
same,outcome,[17],inactive
same,outcome,[11],inactive
same,outcome,[18],inactive
same,outcome,[12],inactive
same,outcome,[13],inactive
same,outcome,[14],inactive
CC(C)(O)C(=O)Nc1ccc([N+](=O)[O-])c(C(F)(F)F)c1,outcome,[1],inactive
same,outcome,[2],inactive
same,outcome,[3],inactive
same,outcome,[4],inactive
same,outcome,[16],inactive
same,outcome,[5],inactive
same,outcome,[6],inactive
same,outcome,[7],inactive
same,outcome,[8],inactive
same,outcome,[11],inactive
same,outcome,[18],inactive
same,outcome,[12],inactive
same,AC50,[13],77 µM (active)
same,outcome,[13],inactive
same,outcome,[14],inactive
same,outcome,[15],inactive
